CtBP-E1A inh: qHTS Assay for Inhibitors of the CtBP/E1A Interaction | AlphaScreen GST-E1A/His-CtBP binding, 1536-well; hits give low values | AID 651724, 2012 | activity change, % (test concentration not listed) | CtBP / adenovirus E1A interaction (AlphaScreen) | 340,000 compounds, 0.49% hits
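GST-E1A and His-tagged CtBP (125 nM each as 5X stock) were preincubated with pin-transferred compound for 2 h at 37 °C in the dark, then glutathione donor and nickel acceptor beads were added for 1 h before AlphaScreen reading.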
Six1-Eya2 inh: qHTS Assay for Inhibitors of the Six1/Eya2 Interaction; Homeobox protein SIX1 (Homo sapiens) + Protein phosphatase EYA2 (Homo sapiens), …; AlphaScreen GST-Six1/His-Eya2 binding, biochemical; hits give low values; activity change, % (concentration not given with the values); 360,000 compounds, 0.56% hits; AID 651725, 2012
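Six1/Eya2 binding was read as AlphaScreen signal after compounds were pinned into GST-Six1 plus His-tagged Eya2 (5X stock 250/500 nM) in pH 8.0 Tris/NaCl/TCEP buffer, beads added, then incubated 1 h, 37 C, dark.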
KCNH2 WT inh: qHTS for Inhibitors of KCHN2 3.1: Wildtype qHTS; Voltage-gated inwardly rectifying potassium channel KCNH2 (Homo sapiens), Q12809; U2OS, BacMam KCNH2, thallium flux FluxOr; hits give low values; activity change, % at 1.84 µM; 340,000 compounds, 0.37% hits; AID 720551, 2013;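 active = maximum activity change below -70%; inconclusive = maximum activity change between -70% and -50%; inactive = maximum activity change above -50%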
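U2OS cells transduced with wild-type KCNH2 virus are loaded with FluxOr dye for 45 min, and thallium flux is measured in kinetic reads before and after stimulation buffer. Rate constants are normalized to DMSO controls.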
KCNH2 3.1 inh: qHTS for Inhibitors of KCHN2 3.1: Mutant qHTS; 340,000 compounds, 0.95% hits; activity change, % (tested at about 1.8 µM); U2OS KCNH2 3.1, thallium flux FluxOr; hits give low values; Potassium voltage-gated channel subfamily H member 2, brain isoform KCNH2 3.1 (human);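 active = maximum activity change below -70%; inconclusive = maximum activity change from -70% to -50%; inactive = maximum activity change above -50%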;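 note: thallium influx rate constant from kinetic fluorescence after stimulation buffer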
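Kinetic fluorescence (2 min after stimulation buffer) measures Tl+ influx through KCNH2 3.1 expressed by viral transduction in U2OS cells; the rate constant is normalized against DMSO controls serving as positive and negative references.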
JMJD2E inh: qHTS Assay for Inhibitors of Human Jumonji Domain Containing 2E (JMJD2E). JMJD2E catalytic domain, FDH-coupled NADH fluorescence (FDH is formaldehyde dehydrogenase). AID 2147, 2009. Potency, µM (series often up to 57.1 µM), most hits filed as inhibitors. Lysine-specific demethylase 4E (Homo sapiens), B2RXH2. 230,000 compounds, 1.6% hits; active = well fitted inhibition curve with a large enough effect, not every such curve was filed as active; inconclusive = small, poorly fitted or top-dose-only effect, or another doubt; inactive = no such curve, though single readings can be large or run the other way; note: nearly all actives have a fitted effect of over 50% in size
Target sequence (B2RXH2 1-337 limits assumed): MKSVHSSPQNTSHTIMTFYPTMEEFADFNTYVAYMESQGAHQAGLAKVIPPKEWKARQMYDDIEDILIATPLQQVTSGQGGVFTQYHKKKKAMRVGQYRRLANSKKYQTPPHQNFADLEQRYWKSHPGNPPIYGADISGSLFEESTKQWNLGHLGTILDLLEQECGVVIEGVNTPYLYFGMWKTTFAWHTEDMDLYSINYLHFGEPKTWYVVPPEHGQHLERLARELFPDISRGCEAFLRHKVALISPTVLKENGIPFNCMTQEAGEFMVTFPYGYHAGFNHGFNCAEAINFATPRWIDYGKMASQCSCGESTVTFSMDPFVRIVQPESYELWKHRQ
Large screens that a line does not name were inactive. Compounds with a hit are over-represented: about 2% of the library has one in this group of screens. Cut-off read from the data, not from the text of the source, unless noted: active = activity change below about -65%; inconclusive = mostly about -30% to -63%; inactive = weaker than that.

Cc1nnc(SCC(=O)Nc2nccs2)s1	none
Nc1nn2c(C(F)(F)F)cc(=O)[nH]c2c1N=Nc1cccc(F)c1	JMJD2E inh inconclusive
O=C(Nc1nc(-c2ccncc2)cs1)c1ccco1	none
O=C(CNC(=O)c1ccccc1F)N/N=C/c1cc(Br)ccc1OC(=O)/C=C/c1ccco1	CtBP-E1A inh -91.9, Six1-Eya2 inh -89.8, KCNH2 WT inh inconclusive, KCNH2 3.1 inh inconclusive, JMJD2E inh inconclusive
Cc1ccc(-c2csc(NC(=O)C3CCN(S(=O)(=O)c4cccs4)CC3)n2)cc1	none
Cc1ccc(CNC(=O)CCc2c(C)nc3c(c(C)nn3-c3ccc(C)cc3)c2C)cc1	none
CCCOc1ccc(/C=N/Nc2cc(N3CCOCC3)ncn2)c(O)c1	none (no result: CtBP-E1A inh, JMJD2E inh)
O=C1CCN(Cc2ccc(O)cc2)CCN1[C@H](CO)c1ccccc1	KCNH2 3.1 inh -118 (no result: JMJD2E inh)
COc1ccc([C@H]2CC(=O)C[C@@H](CCn3cc(-c4cccnc4)nn3)O2)cc1	none (no result: KCNH2 WT inh, KCNH2 3.1 inh, JMJD2E inh)
Cc1onc(-c2c(Cl)cccc2Cl)c1C(=O)N1CCN(Cc2ccccc2)CC1	none (no result: JMJD2E inh)
O=C(CN1CCCC1)Nc1sc2c(c1C(=O)Nc1ccc(Br)cc1)CCC2	none (no result: JMJD2E inh)
Nc1ccccc1-c1nc2ccccc2[nH]1	JMJD2E inh inconclusive
CCCCn1c2c(c(=N)c3c1CCC3)CCC2	none
Cc1ccc2c(c1)N(C(=O)CCC(=O)NCCCN1CCC(Cc3ccccc3)CC1)CCO2	KCNH2 3.1 inh -115.7 (no result: JMJD2E inh)
Clc1ccc(-c2csc(N/N=C/c3cccnc3)n2)c(Cl)c1	KCNH2 WT inh inconclusive, KCNH2 3.1 inh -112
Cc1ccc(NC(=O)c2ccc3c(c2)S(=O)(=O)c2ccccc2C3=O)cc1S(=O)(=O)N1CCOCC1	KCNH2 WT inh -136, KCNH2 3.1 inh -190
O=C(N/N=C/c1ccc(O)cc1O)c1ccc(NC(=O)C2CCCCC2)cc1	CtBP-E1A inh -89.8, Six1-Eya2 inh -71.7 (no result: JMJD2E inh)
NC(=O)c1cccc(-c2cccc(OC(=O)NC3CCCCC3)c2)c1	none (no result: JMJD2E inh)
CSc1ccccc1NC(=O)Cn1c(-c2cscn2)nc2ccccc21	none
COc1ccc(CN(C)C(=O)CNC(=O)c2ccc(C)cc2)cc1	none (no result: JMJD2E inh)
Cc1cc(C)c2cc3c(N)c(C(=O)Nc4c(C)[nH]c(=O)[nH]c4=O)sc3nc2c1	Six1-Eya2 inh -71
Cc1ccc2[nH]c(CN3CCN(C)C(CCO)C3)c(C)c2c1 (stereo unspecified)	none (no result: JMJD2E inh)
CCCCOc1ccc(/C=N/Nc2cc(N3CCOCC3)nc(C)n2)cc1	KCNH2 3.1 inh -95 (no result: CtBP-E1A inh, JMJD2E inh)
O=C(CCCC1=NS(=O)(=O)c2ccccc2N1)OCc1ccc(Cl)cc1	none (no result: JMJD2E inh)
COc1ccc(OC)c(S(=O)(=O)NCC(c2ccc(F)cc2)N2CCN(C)CC2)c1 (stereo unspecified)	none (no result: JMJD2E inh)
COc1ccc(NC(=O)C(c2ccccc2)N(C)C(=O)c2cnccn2)cc1 (stereo unspecified)	none
CCC(=O)Nc1cccc(SC)c1	KCNH2 3.1 inh -83
Cc1cc(C)cc(NC(=S)Nc2cccc3cnccc23)c1	KCNH2 WT inh -228, JMJD2E inh 20µM
Cn1nnnc1SCC(=O)Nc1nc2c(s1)CCCC2	none
CCCCCCCCCCOC(=O)Cn1c(COc2cccc(C)c2)[n+](C)c2ccccc21	none (no result: JMJD2E inh)
CC1CC(C)CN(CCOc2ccc(Br)cc2)C1 (stereo unspecified)	KCNH2 3.1 inh -96, JMJD2E inh inconclusive
CCOC(=O)N1CCN(CC(=O)Nc2ccc([N+](=O)[O-])cc2C(=O)Nc2ccccc2F)CC1	none (no result: CtBP-E1A inh, KCNH2 WT inh)
CCOc1ccc(C(=O)c2ccc(OC)c(O)c2O)cc1	JMJD2E inh 25.1µM (no result: CtBP-E1A inh, Six1-Eya2 inh, KCNH2 WT inh, KCNH2 3.1 inh)
C=CCN1C(=O)C(CC(=O)O)SC1=Nc1c(C)n(C)n(-c2ccccc2)c1=O (stereo unspecified)	none
N#CC(Cc1ccc(O)c(O)c1)C(=O)N1CCc2ccccc21 (stereo unspecified)	JMJD2E inh 20µM (no result: CtBP-E1A inh, Six1-Eya2 inh, KCNH2 WT inh, KCNH2 3.1 inh)
Cc1ccc(-n2nc(C)c3c(C)c(CCC(=O)NCc4ccccc4)c(C)nc32)cc1	KCNH2 3.1 inh -107, JMJD2E inh inconclusive
CC(C)(O)C(=O)NNC(=S)Nc1cccc(C(F)(F)F)c1	KCNH2 3.1 inh -94
COC(=O)C(NS(=O)(=O)c1ccc(C)cc1)c1ccccc1 (stereo unspecified)	none (no result: KCNH2 3.1 inh)
COc1ccccc1N1CCN(Cc2nc(N)nc(Nc3ccc(C)c(Cl)c3)n2)CC1	KCNH2 3.1 inh -105.8
COc1cc(OC)cc(C(=O)Nc2ccc(Nc3ccccc3)cc2)c1	KCNH2 3.1 inh -86 (no result: CtBP-E1A inh, JMJD2E inh)
O=P(O)(O)CP(=O)(O)O	JMJD2E inh 0.355µM (no result: CtBP-E1A inh, Six1-Eya2 inh, KCNH2 WT inh, KCNH2 3.1 inh)
COc1cccc(/C=N/n2c(-c3cc(C)[nH]n3)n[nH]c2=S)c1O	CtBP-E1A inh -81, Six1-Eya2 inh -68, JMJD2E inh inconclusive
C[C@H](NC(=O)c1ccco1)C(=O)Nc1nc(-c2ccccn2)cs1	CtBP-E1A inh -89.3, Six1-Eya2 inh -88.8 (no result: JMJD2E inh)
Cc1ccc(/C=C/C(=O)c2ccccc(=O)c2O)c(C)c1	JMJD2E inh 28µM
O=C1C(=O)c2cccnc2-c2ncccc21	CtBP-E1A inh -80, Six1-Eya2 inh -83 (no result: KCNH2 WT inh, KCNH2 3.1 inh, JMJD2E inh)
COc1cc(CNc2ccc(N3CCN(C(C)=O)CC3)cc2)ccc1OCc1ccccc1	CtBP-E1A inh inconclusive, Six1-Eya2 inh inconclusive, JMJD2E inh 16µM
Cc1oc(/C=N/NC(=O)CC2(C)OCCO2)cc1Br	none
COc1cc(C=C(C#N)C(=O)c2ccccc2)cc(OC)c1OC	none (no result: KCNH2 WT inh, KCNH2 3.1 inh, JMJD2E inh)
CCc1ccccc1NS(=O)(=O)c1c(C(=O)N2CCCCCC2)c(C)n(C)c1C	none (no result: JMJD2E inh)
O=C(CSc1nncc2ccccc12)N1CCOCC1	none
Cc1ccc(N=C2NC(=O)CC(C(=O)Nc3ccc4c(c3)OCO4)S2)cc1 (stereo unspecified)	none
CC(=O)NCCC(=O)Nc1cc(S(=O)(=O)N2CCOCC2)ccc1Oc1ccccc1	KCNH2 WT inh -73.5 (no result: JMJD2E inh)
O=C(CN1CCN(C(=O)c2cccc(-n3cnnn3)c2)CC1)Nc1ccccc1Cl	KCNH2 3.1 inh -73 (no result: JMJD2E inh)
Cc1c(NC(=S)N/N=C/c2ccc([N+](=O)[O-])cc2O)c(=O)n(-c2ccccc2)n1C	CtBP-E1A inh -93, Six1-Eya2 inh -84, JMJD2E inh 10µM
CN1CCN(C2Cc3cc(F)ccc3Sc3ccc(Cl)cc32)CC1 (stereo unspecified)	KCNH2 3.1 inh -78 (no result: CtBP-E1A inh, JMJD2E inh)
O=C(/C=C\c1ccc(-c2cccc([N+](=O)[O-])c2)o1)N1CCOCC1	JMJD2E inh 15.8µM
O=C(CS(=O)(=O)Cc1ccccc1)NCCc1ccc(F)cc1	KCNH2 3.1 inh -78 (no result: JMJD2E inh)
COc1cc(OC)cc(C(=O)Nc2ccc(-c3nc4ccccc4o3)cc2)c1	KCNH2 3.1 inh -112, JMJD2E inh inconclusive
O=C(O)COc1ccccc1/C=N/NC(=O)c1cc(-c2ccc(Cl)cc2)nc2ccccc12	CtBP-E1A inh -81.0, Six1-Eya2 inh -80.2
CC(C)NS(=O)(=O)c1ccc(NC(=S)NC(=O)c2ccc(-c3ccccc3)cc2)cc1	KCNH2 3.1 inh -75
CCNc1nc(NCC)nc(N/N=C/c2ccc(O)c(O)c2)n1	JMJD2E inh 17.8µM
C(=C\c1ccco1)/C1=NN(c2ccccc2)C(c2ccco2)C1 (stereo unspecified)	JMJD2E inh inconclusive
